PglD inh: C. jejuni PglD acetyltransferase inhibitors, primary screen, biochemical, DTNB colorimetric, single point; UDP-N-acetylbacillosamine N-acetyltransferase PglD (Campylobacter jejuni); purified PglD enzyme, DTNB colorimetric CoA detection; inhibition, % at 12.5 µM; 360,000 compounds, 0.098% hits; in the data active = inhibition above about 16%, passing the limit was not always enough; inconclusive = no clear call, values can overlap the other calls
ERp5 inh: inhibitors of ERp5-driven insulin aggregation, primary screen, biochemical, turbidity, absorbance 650 nm, single point | Protein disulfide-isomerase A6 (Homo sapiens), Q15084 | 90 min | inhibition, % at 9.99 µM | 350,000 compounds, 0.05% hits;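 active = mean replicate inhibition above about 25%, with every replicate also reaching it, limit read from the data, passing the limit was not always enough; inconclusive = only one of those two criteria met; inactive = neither criterion met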
ARNT-TACC3 inh: disruptors of ARNT/TACC3 protein interaction, primary screen, biochemical, AlphaScreen, single concentration | AlphaScreen His-ARNT PAS-B/GST-TACC3 binding, luminescence; TACC3 fragment carries E629A point mutation | inhibition, % at 9.99 µM | 390,000 compounds, 0.66% hits | AID 623870, 2012;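 active = mean inhibition of replicates at least 50% and at least half of replicates each reaching 50%; inconclusive = half or more replicates reach 50% but mean below 50%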;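 also: 0% = complete ARNT plus TACC3 wells and 100% = ARNT alone without TACC3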
PDI inh: inhibitors of human PDI, primary screen, biochemical, turbidity, single point, plate reader; Protein disulfide-isomerase (Homo sapiens), P07237; PDI insulin aggregation turbidity, A650, 90 min; inhibition, % at 10 µM; 350,000 compounds, 0.052% hits; AID 588391, 2011;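 active = mean inhibition across replicates of 30% or more, whatever share of single replicates reach that level; inconclusive = mean inhibition below 30% while every single replicate reaches 30%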
ALR H2O2 inh: inhibitors of human ALR sulfhydryl oxidase, primary screen, biochemical, H2O2 detection, HRP-luminol luminescence, single point; purified ALR, DTT oxidation; inhibition, % (test concentration not listed); 290,000 compounds, 3.8% hits;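 active = mean replicate inhibition above about 79%, with every replicate also reaching it, limit read from the data; inconclusive = only one of the two criteria met; inactive = mean below limit and not every replicate reaching it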
NRP1-CendR mod: modulators of CendR peptide binding to NRP-1, primary screen, biochemical, fluorescence polarization, uHTS; AID 602438, 2012; Neuropilin-1 (Homo sapiens), O14786; FAM-RPARPAR peptide binding to NRP-1; 360,000 compounds, 0.85% hits; inhibition, % at 25 µM;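 active = inhibition or corrected inhibition above about 18%, plus a signal ratio from 0.5 to 1.5, limit read from the data, passing the limit was not always enough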
Target sequence (O14786 whole entry, looked up): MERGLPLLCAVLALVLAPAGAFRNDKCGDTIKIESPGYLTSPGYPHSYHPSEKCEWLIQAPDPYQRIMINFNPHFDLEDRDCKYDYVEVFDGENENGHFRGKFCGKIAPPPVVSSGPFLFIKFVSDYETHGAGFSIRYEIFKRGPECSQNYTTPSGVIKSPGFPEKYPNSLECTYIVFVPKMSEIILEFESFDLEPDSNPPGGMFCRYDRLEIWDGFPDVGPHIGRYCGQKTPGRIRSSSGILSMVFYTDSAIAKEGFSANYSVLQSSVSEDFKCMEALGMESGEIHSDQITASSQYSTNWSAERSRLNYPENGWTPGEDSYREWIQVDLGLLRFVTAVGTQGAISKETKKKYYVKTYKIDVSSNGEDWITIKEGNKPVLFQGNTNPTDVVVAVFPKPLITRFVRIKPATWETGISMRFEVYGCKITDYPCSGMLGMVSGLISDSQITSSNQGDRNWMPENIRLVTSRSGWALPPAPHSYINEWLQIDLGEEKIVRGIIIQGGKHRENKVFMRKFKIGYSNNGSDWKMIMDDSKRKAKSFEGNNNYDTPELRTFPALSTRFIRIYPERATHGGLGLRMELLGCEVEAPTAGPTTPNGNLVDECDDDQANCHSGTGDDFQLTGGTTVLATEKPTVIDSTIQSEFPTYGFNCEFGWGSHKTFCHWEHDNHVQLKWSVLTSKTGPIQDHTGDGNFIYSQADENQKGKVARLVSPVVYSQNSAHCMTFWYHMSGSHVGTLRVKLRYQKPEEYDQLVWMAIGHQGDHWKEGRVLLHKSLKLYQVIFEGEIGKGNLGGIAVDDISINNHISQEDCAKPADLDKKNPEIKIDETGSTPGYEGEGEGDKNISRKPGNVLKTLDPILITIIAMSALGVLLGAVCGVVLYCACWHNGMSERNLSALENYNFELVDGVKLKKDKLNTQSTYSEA
Starred values were filed as active, the others as inactive; ? = inconclusive; . = no result given. This is one part of a sample in which hits are shown more often than they occur.

SMILES | PglD inh | ERp5 inh | ARNT-TACC3 inh | PDI inh | ALR H2O2 inh | NRP1-CendR mod
Cc1cccc(S(=O)(=O)N2CCCCN3[C@H](CO)[C@H](c4ccc(C#C[C@H](C)O)cc4)[C@H]3C2)c1 | 2 | -3 | 9 | . | . | .
C/C(=N\NC(=O)COc1ccccc1-c1ccccc1)c1cccnc1 | . | 4 | 7 | 5 | -7 | -5
Cc1ccc(-c2cc(C(=O)O)c3sc(N4CCCCC4)nc3n2)cc1 | . | . | -7 | 3 | 98* | -7
COc1ccc(NC(=O)CCC(=O)Nc2cc(OC)c(NC(=O)c3cccs3)cc2OC)cc1 | 1 | 6 | 1 | 9 | -1 | 2
COC(=O)Cc1[nH]nc2c1C(c1ccc(O)c(OC)c1)C(C#N)=C(N)O2 (centres undefined) | 2 | 2 | 5 | 6 | 99* | -25
CCNC(=O)NC(=O)CSc1ccccc1F | -3 | . | 19 | 5 | -3 | 35*
COc1ccccc1NC(=O)CSc1ccc2nnc(-c3cccnc3)n2n1 | 4 | -5 | 71* | 10 | . | 8
COc1ccccc1NC(NC(=O)c1cccnc1)C(Cl)(Cl)Cl (centres undefined) | . | 3 | -8 | 7 | 88* | -1
Cc1ccc([C@H]2N[C@]3(CCCN(Cc4ccc(Cl)cc4)C3=O)[C@H]3C(=O)N(C)C(=O)[C@@H]23)cc1 | -3 | 26* | . | -15 | . | -11
O=C(c1ccc(CS(=O)Cc2ccccc2Cl)o1)N1CCN(C2CCCCC2)CC1 (centres undefined) | -4 | 12 | 3 | -4 | 98* | 0
COc1cc(/C=N\Nc2nc3ccccc3o2)cc(OC)c1OC | 2 | . | 5 | -2 | -25 | 3
COc1ccccc1C(=O)NCCC(=O)N1CCN(c2ccccc2O)CC1 | 5 | 2 | 1 | 6 | 91* | 1
CCOc1ccc(C(=O)NC(=S)N(Cc2ccccc2)Cc2ccccc2)cc1 | 0 | 3 | 9 | -4 | -24 | -10
CCc1ccc(-c2nc(CSCC(=O)NCCCN3CCCC3=O)c(C)o2)cc1 | -2 | . | -5 | 7 | 99* | 1
C[C@@H]1CCCCO[C@H](CN(C)C(=O)NC2CCCCC2)[C@H](C)CN([C@@H](C)CO)C(=O)c2cc(NC(=O)CCCN(C)C)ccc2O1 | 3 | -6 | -10 | . | . | .
CC(C)CC(=O)NC(=S)NNC(=O)c1ccc([N+](=O)[O-])cc1 | . | . | 29 | 6 | 10 | -5
COc1ccc(NC2CCCN(C(=O)c3cn(C)c4ccccc34)C2)cc1 (centres undefined) | 4 | -5 | 0 | 7 | 99* | -7
CCOC(=O)c1cnc2ccc(C)cc2c1Nc1ccc(N2CCOCC2)cc1 | 12 | . | . | -2 | 98* | 5
COc1ccc(S(=O)(=O)Nc2ccc3c(c2)C(=O)N([C@@H](C)CO)C[C@H](C)[C@H](CN(C)Cc2ccc(C(=O)Nc4ccccc4N)cc2)O3)cc1 | 3 | -3 | -6 | . | . | .
Cc1cc(C)n(-c2ccc(C(=O)NC(C)C)cc2)n1 | -1 | 1 | -17 | 5 | -7 | -1
Cn1nc(-c2ccc(Cl)cc2)c2cc(C(=O)N3CCN(C(=O)c4ccco4)CC3)sc21 | -4 | -1 | 4 | -5 | ? | 4
CC(C)(C)c1ccc(C(=O)NC(=S)NNC(=O)c2cccs2)cc1 | 1 | . | 27 | -3 | 98* | 8
O=C(CSC1=Nc2ccccc2C2CC=NN12)NCc1ccco1 (centres undefined) | -2 | 8 | -1 | -3 | 99* | -11
CCOc1cc(CNc2ccc(N3CCOCC3)cc2)cc(Br)c1OCC | . | . | 32 | 4 | 99* | 8
O=C(O)COc1ccc(Nc2ccccc2)cc1 | . | -3 | 7 | 2 | 99* | 5
SMILES | PglD inh | ERp5 inh | ARNT-TACC3 inh | PDI inh | ALR H2O2 inh | NRP1-CendR mod
CCOc1cc(/C=N/NC(=O)CCn2nnc3ccccc32)ccc1O | . | -5 | 8 | -2 | 100* | 0
CCC1=C(OC(=O)N(CC)CC)N2C(=O)OC(=NCC(=O)OC)[C@]2(Cc2ccccc2)[C@H]2C1=CC[C@H]1C(=O)N(CC(=O)OC)C(=O)[C@H]12 | -1 | 0 | 5 | 1 | -11 | 27*
O=C(C1CC1)N1CC2(C1)[C@H](c1ccccc1)[C@@H](CO)N2C(=O)c1cccnc1 | . | 2 | . | . | . | .
Cc1ccccc1Oc1cc(-n2ncc(Cl)c(Cl)c2=O)ncn1 | 9 | -4 | -8 | 0 | 97* | -6
CCN1CCN(CCCNC(=O)CS(=O)(=O)Cc2nc(-c3cccc(OC)c3)oc2C)CC1 | . | 3 | 0 | -3 | 90* | 7
Cc1ccc(S(=O)(=O)N[C@@H]2CC[C@@H](CCn3cc(C4CC4)nn3)O[C@H]2CO)cc1 | 2 | 6 | -13 | . | . | .
CCNC(=O)C[C@H]1CC[C@H](NC(=O)C2CCC2)[C@H](CO)O1 | 0 | -2 | 4 | . | . | .
Cc1ccc(OCC(=O)NNC(=S)NC(=O)c2ccc(Br)o2)c(C)c1 | 0 | 0 | -9 | 3 | 98* | 12
CCOC(=O)c1c(N)sc2c(NC(C)=O)cccc12 | -1 | . | 6 | 5 | 98* | -4
C[C@H]1CN([C@@H](C)CO)C(=O)Cc2cc(NC(=O)Nc3ccccc3)ccc2O[C@H]1CN(C)S(=O)(=O)c1ccc(F)cc1 | 2 | -2 | 19 | . | . | .
Cc1cccc(C(=O)OCC(=O)Nc2c(C)n(C)n(-c3ccccc3)c2=O)c1 | 5 | -7 | -1 | -2 | . | 19*
CN(NC(=O)Nc1ccc(Cl)cc1)c1ncc(C(F)(F)F)cc1Cl | -4 | . | -6 | 3 | -5 | 6
CC(=O)Nc1ccc(NC(=O)COC(=O)CCc2nc3ccccc3s2)cc1 | -1 | 0 | -6 | 7 | -4 | 2
O=C(CSc1cccc2cccnc12)Nc1cc(C(=O)O)cc(C(=O)O)c1 | 0 | 1 | 68* | 1 | -8 | -11
C[C@@H]1CN([C@@H](C)CO)C(=O)c2cc(C#Cc3ccccc3F)cnc2O[C@@H]1CN(C)C(=O)C1CCC1 | 1 | 5 | 1 | . | . | .
COc1cc(OC)c(OC)cc1/C=N/Nc1nc2ccccc2[nH]1 | . | 5 | 20 | 5 | 4 | 2
COCC(=O)Nc1ccc2c(c1)[C@@H]1C[C@H](CC(=O)NCC(F)(F)F)O[C@H](CO)[C@@H]1O2 | 0 | 2 | 3 | . | . | .
CCOc1ccc(-c2csc(NNC3=NCCCCC3)n2)cc1 | . | -1 | -3 | -3 | 99* | 2
COc1ccc(NC(=O)Nc2ccc3nonc3c2)cc1 | -4 | 1 | . | 12 | -2 | 2
Cc1ccc(Cn2c(SC(C)C(N)=O)nc3ccccc3c2=O)cc1 (centres undefined) | . | -5 | 6 | 1 | 3 | 11
O=C(Nc1cc(F)ccc1F)N[C@@H]1CC[C@H](CCn2cc(C3CCCC3)nn2)O[C@@H]1CO | . | 3 | . | . | . | .
O=C1Oc2ccccc2C(=O)/C1=C\N1CCN(c2ccccc2)CC1 | . | 6 | -3 | -4 | 97* | -10
C[C@H](CO)N1C[C@H](C)[C@@H](CN(C)S(=O)(=O)c2ccc(Cl)cc2)Oc2c(NC(=O)CCCCCC(=O)Nc3ccccc3N)cccc2C1=O | . | -4 | . | . | . | .
